Test results reported in PubChem BioAssay (EPA / NIEHS).
“And” between values parts separate entries of the source, which are not always exact repeats. Equal values may be shown once. Some structures have more than one record in an assay (separate samples or runs), and their calls can disagree. The source made the active and inactive calls. Rule for the calls: active = hit-call score of the fitted dose curve at least 0.9, where 1 is the maximum; inactive = score below 0.9.

assay: ATG_EGR_CIS: Attagene CIS-FACTORIAL HepG2 Assay for human Early Growth Response 1 (EGR1) (AID 2282938); conditions: HepG2 Attagene CIS-FACTORIAL EGR reporter mRNA; actives raise or lower the signal
Description: ATG_CIS is a cell-based, multiplexed-readout assay that uses HepG2, a human liver cell line, with measurements taken at 24 hours after chemical dosing in a 24-well plate.ATG_EGR_CIS is one of 52 assay component(s) measured or calculated from the ATG_CIS assay. It is designed to make measurements of mRNA induction, a form of inducible reporter, as detected with fluorescence intensity signals by Reverse transcription polymerase chain reaction (RT-PCR) and Capillary electrophoresis technology.Data from the assay component ATG_EGR_CIS was analyzed into 1 assay endpoint. This assay endpoint, ATG_EGR_CIS, was analyzed with bidirectional fitting relative to DMSO as the negative control and baseline of activity. Using a type of inducible reporter, measures of mRNA for gain or loss-of-signal activity can be used to understand the reporter gene at the transcription factor-level as they relate to the gene EGR1. Furthermore, this assay endpoint can be referred to as a primary readout, because this assay has produced multiple assay endpoints where this one serves a reporter gene function. To generalize the intended target to other relatable targets, this assay endpoint is annotated to the dna binding intended target family, where the subfamily is zinc finger.
Human liver HepG2 cells are transiently transfected with multiple reporter transcription units (MRTUs) in 6-well plates using FuGene 6 reagent (Roche; 3 ml FuGene/1 mg DNA). The MRTU constructs are regulated by a cis-regulating element (promoter). […] A major difference between the CIS and TRANS system is that in CIS activities of endogenous TFs are measured, whereas the TRANS assay evaluates changes in activities of exogenous, chimeric NR-Gal4 proteins. […] At the end of 24 hour incubation, total RNA was isolated using TriZol reagent (Invitrogen). The isolated RNA is then reverse-transcribed using oligo(dT) primer and Mo-MLV reverse transcriptase (Invitrogen) with DNAse I (Ambion) treatment for 30 min. The one-tenth of the produced cDNA was amplified by PCR using Taq DNA polymerase (Invitrogen) and two reporter sequence-specific primers. The PCR products were fluorescently labeled by primer extension with 6-arboxyfluorescein (6-FAM) 5'-labeled reporter sequence-specific primer (2 min at 95 C, 20 s at 68 C and 10 min at 72 C) and these products were digested with 5U of HpaI (New England Biolabs) for 2h at 37 C. The fragments were purified using Qiaquick PCR columns (Qiagen), analyzed on an ABI 3130xL genetic analyzer (Applied Biosystems) with peak positions identified by using a set of X-rhodamine (ROX)-labeled MapMarker1000 molecular weight standards (BioVentures). The raw capillary electrophoresis data was processed using Attagraph software (Attagene).

Compound	outcome	AC50
CCCCOCCOCCOCc1cc2c(cc1CCC)OCO2	inactive	–
CCOC(=O)C(C)Oc1ccc(Oc2cnc3cc(Cl)ccc3n2)cc1 (stereo not given)	inactive	–
CCCN(CCC)C(=O)SCC	inactive	–
c1ccc2[nH]c(-c3cscn3)nc2c1	inactive	–
COC(=O)CSc1cc(N=c2sc(=O)n3n2CCCC3)c(F)cc1Cl	inactive	–
CCN(CC)C(=O)c1cccc(C)c1	inactive	–
CCOC(=O)C(C)Oc1ccc(Oc2nc3ccc(Cl)cc3o2)cc1 (stereo not given)	inactive	–
CC(=O)[C@H]1CC[C@H]2[C@@H]3CCC4=CC(=O)CC[C@]4(C)[C@H]3CC[C@]12C	inactive	22.6 µM (active) and 50.7 µM (active) and 26.7 µM (active)
N[C@@H](Cc1cc(I)c(Oc2ccc(O)c(I)c2)c(I)c1)C(=O)O	inactive	–
O=C(c1ccccc1)C1CCCCC1	inactive	–
COC(=O)c1ccc(I)cc1S(=O)(=O)NC(=O)Nc1nc(C)nc(OC)n1	inactive	–
Oc1ccc(C(c2ccc(O)cc2)C(Cl)(Cl)Cl)cc1	inactive	–
C#CCOC(=O)[C@@H](C)Oc1ccc(Oc2ncc(Cl)cc2F)cc1	inactive	–
CC(C)CCCCCCc1ccc(O)cc1	inactive	17.7 µM (active) and 17.3 µM (active)
COC(=O)c1ccccc1C(=O)O	inactive	–
CCCCC(CC)COC(=O)c1ccccc1C(=O)O (stereo not given)	inactive	–
O=C(O)c1ccccc1	inactive	–
OB(O)O	inactive	–
COc1nc(C)nc(NC(=O)NS(=O)(=O)c2ccccc2OCCCl)n1	inactive	–

Compound	outcome	AC50
S=C([S-])NCCNC(=S)[S-].[Mn+2]	inactive	–
CCCCCCC(C)OC(=O)COc1nc(F)c(Cl)c(N)c1Cl (stereo not given)	inactive	–
CSC(=O)c1cccc2nnsc12	inactive	–
CCOC(=O)[C@H](C)Oc1ccc(Oc2nc3ccc(Cl)cc3o2)cc1	inactive	–
CCCCC(CC)CN1C(=O)C2C3C=CC(C3)C2C1=O (stereo not given)	inactive	–
N#CSCSc1nc2ccccc2s1	inactive	–
Cc1nn(C)c(Oc2ccccc2)c1C=NOCc1ccc(C(=O)OC(C)(C)C)cc1	–	934 nM (active)
O=C(O)C1(C(=O)Nc2ccc(Cl)cc2Cl)CC1	inactive	–
CCN(Cc1c(F)cccc1Cl)c1c([N+](=O)[O-])cc(C(F)(F)F)cc1[N+](=O)[O-]	inactive	–
COC(=O)c1c(Cl)nn(C)c1S(=O)(=O)NC(=O)Nc1nc(OC)cc(OC)n1	inactive	–
CCCOC(=O)NCCCN(C)C	inactive	–
CC(C)(C)[C@@H](O)[C@@H](Cc1ccc(Cl)cc1)n1cncn1	–	26100 nM (active)
CCC(O)=C1C(=O)CC(C(=O)O)CC1=O (stereo not given)	inactive	–
CC(=O)S[C@@H]1CC2=CC(=O)CC[C@]2(C)[C@H]2CC[C@@]3(C)[C@@H](CC[C@@]34CCC(=O)O4)[C@H]12	inactive	17.6 µM (active) and 27.2 µM (active)
CCOC(=O)c1ccc(O)cc1	inactive	–
C#C[C@]1(O)CC[C@H]2[C@@H]3CCC4=CC(=O)CC[C@@H]4[C@H]3CC[C@@]21CC	inactive	–
c1ccc(Nc2ccccc2)cc1	inactive	–
CCCCCOC(=O)COc1cc(N2C(=O)C3=C(CCCC3)C2=O)c(F)cc1Cl	inactive	–
